ChEMBL document CHEMBL1961873, “Compounds: GSK PKIS; Assays: Nanosyn kinase panel” (2012)

Tests used:
[1] = target: T1, Inhibitor of nuclear factor kappa-B kinase subunit epsilon (Homo sapiens) (UniProt Q14164); settings: at 1 µM;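 note: reported values are averaged percent inhibition figures against human IKKε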
T1 sequence (whole entry): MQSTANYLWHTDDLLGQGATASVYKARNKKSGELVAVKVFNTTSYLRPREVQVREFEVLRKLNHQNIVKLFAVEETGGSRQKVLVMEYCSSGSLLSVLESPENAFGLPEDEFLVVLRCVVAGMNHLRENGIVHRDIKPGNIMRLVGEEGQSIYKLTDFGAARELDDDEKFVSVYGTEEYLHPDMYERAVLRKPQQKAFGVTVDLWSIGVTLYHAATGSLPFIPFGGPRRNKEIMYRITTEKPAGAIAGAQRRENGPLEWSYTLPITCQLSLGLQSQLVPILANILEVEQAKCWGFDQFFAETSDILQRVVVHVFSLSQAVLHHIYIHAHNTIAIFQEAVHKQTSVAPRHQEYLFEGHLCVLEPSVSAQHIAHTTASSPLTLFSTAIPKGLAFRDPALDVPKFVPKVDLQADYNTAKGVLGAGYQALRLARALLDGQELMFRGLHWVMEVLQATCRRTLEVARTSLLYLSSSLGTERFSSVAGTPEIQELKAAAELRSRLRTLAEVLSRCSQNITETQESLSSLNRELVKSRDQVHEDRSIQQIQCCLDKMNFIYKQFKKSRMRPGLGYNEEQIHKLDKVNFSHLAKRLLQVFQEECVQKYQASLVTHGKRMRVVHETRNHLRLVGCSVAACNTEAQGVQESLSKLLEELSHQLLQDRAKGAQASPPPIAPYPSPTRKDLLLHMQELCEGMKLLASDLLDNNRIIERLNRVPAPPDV

[2] = target: T2, Serine/threonine-protein kinase Nek1 (Homo sapiens) (UniProt Q96PY6); settings: at 0.1 µM
T2 sequence (whole entry): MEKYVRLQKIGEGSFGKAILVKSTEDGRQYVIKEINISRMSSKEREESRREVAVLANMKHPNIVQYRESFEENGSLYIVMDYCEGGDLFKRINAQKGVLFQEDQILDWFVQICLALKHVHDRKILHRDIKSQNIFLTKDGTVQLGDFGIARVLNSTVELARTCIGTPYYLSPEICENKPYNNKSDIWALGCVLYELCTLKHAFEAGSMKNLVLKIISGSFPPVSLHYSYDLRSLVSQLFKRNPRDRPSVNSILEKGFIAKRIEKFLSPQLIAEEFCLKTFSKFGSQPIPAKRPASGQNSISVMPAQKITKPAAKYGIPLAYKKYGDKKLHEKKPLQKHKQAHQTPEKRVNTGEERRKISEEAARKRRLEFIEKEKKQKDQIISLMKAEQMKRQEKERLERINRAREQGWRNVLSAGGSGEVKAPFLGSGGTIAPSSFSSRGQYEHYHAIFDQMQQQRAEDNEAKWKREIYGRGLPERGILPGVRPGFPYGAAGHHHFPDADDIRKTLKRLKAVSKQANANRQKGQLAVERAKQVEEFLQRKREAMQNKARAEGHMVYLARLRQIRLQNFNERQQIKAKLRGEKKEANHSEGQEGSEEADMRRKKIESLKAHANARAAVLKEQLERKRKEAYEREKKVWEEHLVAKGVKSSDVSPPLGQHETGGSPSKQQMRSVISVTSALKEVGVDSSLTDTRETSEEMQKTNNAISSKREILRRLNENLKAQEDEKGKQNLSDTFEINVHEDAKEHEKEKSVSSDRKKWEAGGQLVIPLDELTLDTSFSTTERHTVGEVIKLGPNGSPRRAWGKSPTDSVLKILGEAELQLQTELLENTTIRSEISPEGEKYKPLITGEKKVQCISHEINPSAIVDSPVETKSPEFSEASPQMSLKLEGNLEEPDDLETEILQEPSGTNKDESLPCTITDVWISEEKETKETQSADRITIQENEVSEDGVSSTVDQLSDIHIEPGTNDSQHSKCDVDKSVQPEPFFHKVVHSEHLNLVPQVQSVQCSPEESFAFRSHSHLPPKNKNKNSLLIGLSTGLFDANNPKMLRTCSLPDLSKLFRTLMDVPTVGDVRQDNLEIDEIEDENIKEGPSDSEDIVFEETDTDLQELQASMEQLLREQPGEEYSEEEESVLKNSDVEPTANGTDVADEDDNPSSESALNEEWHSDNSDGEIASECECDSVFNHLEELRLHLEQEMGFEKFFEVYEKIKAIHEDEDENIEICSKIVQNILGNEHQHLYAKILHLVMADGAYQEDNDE

[3] = target: T2, Serine/threonine-protein kinase Nek1 (Homo sapiens); settings: at 1 µM
[4] = target: T3, Serine/threonine-protein kinase Nek2 (Homo sapiens) (UniProt P51955); settings: at 0.1 µM
T3 sequence (whole entry): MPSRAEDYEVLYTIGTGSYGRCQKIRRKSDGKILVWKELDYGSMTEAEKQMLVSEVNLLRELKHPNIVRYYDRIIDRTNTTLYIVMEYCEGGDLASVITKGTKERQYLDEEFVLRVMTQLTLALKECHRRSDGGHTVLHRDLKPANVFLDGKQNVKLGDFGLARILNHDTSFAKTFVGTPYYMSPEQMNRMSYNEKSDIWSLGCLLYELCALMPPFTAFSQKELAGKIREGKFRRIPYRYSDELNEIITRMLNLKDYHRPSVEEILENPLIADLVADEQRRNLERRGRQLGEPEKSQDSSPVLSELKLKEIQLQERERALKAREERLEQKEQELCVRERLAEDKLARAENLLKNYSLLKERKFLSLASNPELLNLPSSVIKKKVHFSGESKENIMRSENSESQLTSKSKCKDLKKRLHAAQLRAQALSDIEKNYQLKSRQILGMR

[5] = target: T3, Serine/threonine-protein kinase Nek2 (Homo sapiens); settings: at 1 µM
[6] = target: Serine/threonine-protein kinase Nek6 (Homo sapiens) (UniProt Q9HC98); settings: at 0.1 µM
[7] = target: Serine/threonine-protein kinase Nek6 (Homo sapiens) (UniProt Q9HC98); settings: at 1 µM
[8] = target: Serine/threonine-protein kinase Nek7 (Homo sapiens) (UniProt Q8TDX7); settings: at 0.1 µM
[9] = target: Serine/threonine-protein kinase Nek7 (Homo sapiens) (UniProt Q8TDX7); settings: at 1 µM
[10] = target: T4, Serine/threonine-protein kinase Nek9 (Homo sapiens) (UniProt Q8TD19); settings: at 0.1 µM
T4 sequence (whole entry): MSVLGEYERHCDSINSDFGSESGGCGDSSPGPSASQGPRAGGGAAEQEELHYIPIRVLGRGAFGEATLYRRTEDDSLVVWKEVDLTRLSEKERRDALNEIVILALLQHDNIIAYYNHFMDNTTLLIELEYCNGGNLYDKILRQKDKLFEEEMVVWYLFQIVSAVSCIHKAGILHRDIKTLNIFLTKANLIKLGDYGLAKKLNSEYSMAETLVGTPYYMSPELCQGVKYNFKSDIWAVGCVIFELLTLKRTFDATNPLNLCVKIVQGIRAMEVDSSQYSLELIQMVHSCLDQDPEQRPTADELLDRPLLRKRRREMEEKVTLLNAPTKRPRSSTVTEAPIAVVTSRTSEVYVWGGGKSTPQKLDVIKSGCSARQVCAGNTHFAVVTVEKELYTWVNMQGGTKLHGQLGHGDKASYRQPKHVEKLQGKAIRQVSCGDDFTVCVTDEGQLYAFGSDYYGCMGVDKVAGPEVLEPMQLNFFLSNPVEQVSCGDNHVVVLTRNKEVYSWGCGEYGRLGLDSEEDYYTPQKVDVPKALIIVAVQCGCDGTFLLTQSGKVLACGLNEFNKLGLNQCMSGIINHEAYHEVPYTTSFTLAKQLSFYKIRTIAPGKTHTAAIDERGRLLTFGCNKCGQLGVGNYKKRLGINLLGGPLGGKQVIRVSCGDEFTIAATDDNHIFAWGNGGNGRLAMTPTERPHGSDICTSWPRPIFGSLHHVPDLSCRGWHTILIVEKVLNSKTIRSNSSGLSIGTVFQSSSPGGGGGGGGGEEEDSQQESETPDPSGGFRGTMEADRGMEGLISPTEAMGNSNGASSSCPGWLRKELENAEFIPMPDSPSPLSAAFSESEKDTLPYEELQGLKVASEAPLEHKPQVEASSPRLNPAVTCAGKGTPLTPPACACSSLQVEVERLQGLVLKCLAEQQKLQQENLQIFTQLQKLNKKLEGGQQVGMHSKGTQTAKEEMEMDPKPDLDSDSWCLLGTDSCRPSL

[11] = target: T4, Serine/threonine-protein kinase Nek9 (Homo sapiens); settings: at 1 µM
[12] = target: Serine/threonine-protein kinase PLK1 (Homo sapiens) (UniProt P53350); settings: at 0.1 µM
[13] = target: Serine/threonine-protein kinase PLK1 (Homo sapiens) (UniProt P53350); settings: at 1 µM
[14] = target: T5, Dual specificity protein kinase TTK (Homo sapiens) (UniProt P33981); settings: at 0.1 µM
T5 sequence (whole entry): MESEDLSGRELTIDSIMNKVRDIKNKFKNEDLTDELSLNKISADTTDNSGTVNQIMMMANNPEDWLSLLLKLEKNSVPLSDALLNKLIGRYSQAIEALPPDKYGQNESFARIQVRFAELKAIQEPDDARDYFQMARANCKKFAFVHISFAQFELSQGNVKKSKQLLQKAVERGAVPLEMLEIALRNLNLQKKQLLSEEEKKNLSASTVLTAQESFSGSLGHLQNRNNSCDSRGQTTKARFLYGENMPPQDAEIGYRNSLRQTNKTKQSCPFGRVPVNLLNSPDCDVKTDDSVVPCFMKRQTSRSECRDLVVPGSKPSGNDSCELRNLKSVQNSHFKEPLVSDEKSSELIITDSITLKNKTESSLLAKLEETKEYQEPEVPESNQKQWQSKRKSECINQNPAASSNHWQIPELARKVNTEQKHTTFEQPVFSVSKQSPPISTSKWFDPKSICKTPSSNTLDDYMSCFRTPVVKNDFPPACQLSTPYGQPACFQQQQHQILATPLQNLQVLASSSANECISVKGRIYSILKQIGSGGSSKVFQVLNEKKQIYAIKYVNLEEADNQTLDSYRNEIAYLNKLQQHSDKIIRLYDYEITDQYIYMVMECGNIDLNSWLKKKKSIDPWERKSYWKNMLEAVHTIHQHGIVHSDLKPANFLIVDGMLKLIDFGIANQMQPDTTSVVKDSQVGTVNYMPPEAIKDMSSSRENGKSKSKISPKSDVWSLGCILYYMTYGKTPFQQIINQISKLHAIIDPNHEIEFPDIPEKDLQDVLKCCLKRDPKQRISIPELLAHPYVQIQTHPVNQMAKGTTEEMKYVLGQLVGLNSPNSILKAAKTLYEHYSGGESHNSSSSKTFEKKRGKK

[15] = tested on: T6, Receptor-type tyrosine-protein kinase FLT3 (Homo sapiens), P36888 [D835Y]; settings: at 1 µM
T6 sequence (whole entry): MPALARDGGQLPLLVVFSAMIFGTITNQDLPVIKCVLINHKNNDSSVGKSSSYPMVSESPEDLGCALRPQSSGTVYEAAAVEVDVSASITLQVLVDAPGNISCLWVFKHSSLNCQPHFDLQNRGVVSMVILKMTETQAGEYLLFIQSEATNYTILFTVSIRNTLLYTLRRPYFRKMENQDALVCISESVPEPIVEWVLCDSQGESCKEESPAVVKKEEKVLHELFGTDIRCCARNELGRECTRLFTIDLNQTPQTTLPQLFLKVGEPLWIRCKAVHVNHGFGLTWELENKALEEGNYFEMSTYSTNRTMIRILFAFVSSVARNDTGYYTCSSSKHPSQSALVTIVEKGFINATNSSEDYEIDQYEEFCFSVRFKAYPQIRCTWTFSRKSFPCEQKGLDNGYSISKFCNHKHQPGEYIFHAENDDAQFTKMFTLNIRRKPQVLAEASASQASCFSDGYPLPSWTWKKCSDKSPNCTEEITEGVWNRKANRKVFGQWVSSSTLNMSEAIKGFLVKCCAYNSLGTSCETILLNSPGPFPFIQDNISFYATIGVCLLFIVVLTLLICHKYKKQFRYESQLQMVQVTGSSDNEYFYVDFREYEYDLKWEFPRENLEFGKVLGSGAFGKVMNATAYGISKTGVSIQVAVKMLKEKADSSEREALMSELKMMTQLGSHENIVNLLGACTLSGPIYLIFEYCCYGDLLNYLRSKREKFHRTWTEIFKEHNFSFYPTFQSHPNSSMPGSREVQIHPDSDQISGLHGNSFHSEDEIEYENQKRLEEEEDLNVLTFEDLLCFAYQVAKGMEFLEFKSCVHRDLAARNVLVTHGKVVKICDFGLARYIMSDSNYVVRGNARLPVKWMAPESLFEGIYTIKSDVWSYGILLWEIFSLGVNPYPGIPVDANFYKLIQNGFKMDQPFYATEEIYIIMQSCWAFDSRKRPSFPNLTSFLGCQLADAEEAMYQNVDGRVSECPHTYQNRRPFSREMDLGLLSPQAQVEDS

[16] = target: Vascular endothelial growth factor receptor 3 (Homo sapiens) (UniProt P35916); settings: at 0.1 µM
[17] = target: Vascular endothelial growth factor receptor 3 (Homo sapiens) (UniProt P35916); settings: at 1 µM
[18] = target: Macrophage colony-stimulating factor 1 receptor (Homo sapiens) (UniProt P07333); settings: at 0.1 µM
[19] = target: Macrophage colony-stimulating factor 1 receptor (Homo sapiens) (UniProt P07333); settings: at 1 µM
[20] = target: Tyrosine-protein kinase Fyn (Homo sapiens) (UniProt P06241); settings: at 0.1 µM
Chain of Tyrosine-protein kinase Fyn (Homo sapiens) (P06241 2-537 limits assumed): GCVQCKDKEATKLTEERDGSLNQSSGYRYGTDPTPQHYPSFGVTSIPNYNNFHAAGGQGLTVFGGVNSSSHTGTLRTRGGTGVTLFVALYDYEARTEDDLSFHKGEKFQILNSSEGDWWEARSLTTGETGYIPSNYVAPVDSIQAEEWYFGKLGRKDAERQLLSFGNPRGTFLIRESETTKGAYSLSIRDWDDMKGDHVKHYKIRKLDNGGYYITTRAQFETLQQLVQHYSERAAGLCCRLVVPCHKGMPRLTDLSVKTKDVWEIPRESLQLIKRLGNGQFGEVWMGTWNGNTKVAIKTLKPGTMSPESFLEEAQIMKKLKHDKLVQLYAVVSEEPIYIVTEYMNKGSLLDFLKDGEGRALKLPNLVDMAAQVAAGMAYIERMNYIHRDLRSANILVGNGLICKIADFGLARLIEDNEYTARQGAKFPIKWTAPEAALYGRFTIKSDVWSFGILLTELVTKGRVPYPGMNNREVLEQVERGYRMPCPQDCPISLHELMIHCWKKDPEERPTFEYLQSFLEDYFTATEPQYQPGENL

Chain of Macrophage colony-stimulating factor 1 receptor (Homo sapiens) (P07333 whole entry): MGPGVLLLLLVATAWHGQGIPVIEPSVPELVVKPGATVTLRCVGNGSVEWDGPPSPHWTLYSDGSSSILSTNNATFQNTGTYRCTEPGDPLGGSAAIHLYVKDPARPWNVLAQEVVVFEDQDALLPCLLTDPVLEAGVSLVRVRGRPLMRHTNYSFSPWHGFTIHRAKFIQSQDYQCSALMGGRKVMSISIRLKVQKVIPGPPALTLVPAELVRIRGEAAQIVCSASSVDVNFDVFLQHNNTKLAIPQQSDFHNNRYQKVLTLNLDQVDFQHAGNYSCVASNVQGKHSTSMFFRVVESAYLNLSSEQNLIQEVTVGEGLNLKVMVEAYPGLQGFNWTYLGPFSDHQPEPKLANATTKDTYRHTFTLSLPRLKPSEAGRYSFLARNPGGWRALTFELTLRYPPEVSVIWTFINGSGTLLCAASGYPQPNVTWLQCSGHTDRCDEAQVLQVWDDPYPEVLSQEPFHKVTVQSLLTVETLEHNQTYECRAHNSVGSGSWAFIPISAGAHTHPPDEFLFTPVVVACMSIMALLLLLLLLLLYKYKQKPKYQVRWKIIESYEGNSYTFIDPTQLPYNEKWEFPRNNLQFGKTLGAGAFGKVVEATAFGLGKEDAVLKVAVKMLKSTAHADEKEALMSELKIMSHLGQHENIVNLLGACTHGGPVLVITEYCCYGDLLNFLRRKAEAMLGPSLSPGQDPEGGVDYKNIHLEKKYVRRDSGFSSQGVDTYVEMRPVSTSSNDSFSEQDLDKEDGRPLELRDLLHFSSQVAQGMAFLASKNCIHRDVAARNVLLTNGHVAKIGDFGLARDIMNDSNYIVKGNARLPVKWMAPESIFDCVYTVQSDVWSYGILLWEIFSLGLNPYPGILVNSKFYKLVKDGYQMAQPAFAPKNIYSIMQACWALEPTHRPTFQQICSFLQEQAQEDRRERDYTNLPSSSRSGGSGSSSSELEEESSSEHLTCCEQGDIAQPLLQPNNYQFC
Chain of Vascular endothelial growth factor receptor 3 (Homo sapiens) (P35916 whole entry): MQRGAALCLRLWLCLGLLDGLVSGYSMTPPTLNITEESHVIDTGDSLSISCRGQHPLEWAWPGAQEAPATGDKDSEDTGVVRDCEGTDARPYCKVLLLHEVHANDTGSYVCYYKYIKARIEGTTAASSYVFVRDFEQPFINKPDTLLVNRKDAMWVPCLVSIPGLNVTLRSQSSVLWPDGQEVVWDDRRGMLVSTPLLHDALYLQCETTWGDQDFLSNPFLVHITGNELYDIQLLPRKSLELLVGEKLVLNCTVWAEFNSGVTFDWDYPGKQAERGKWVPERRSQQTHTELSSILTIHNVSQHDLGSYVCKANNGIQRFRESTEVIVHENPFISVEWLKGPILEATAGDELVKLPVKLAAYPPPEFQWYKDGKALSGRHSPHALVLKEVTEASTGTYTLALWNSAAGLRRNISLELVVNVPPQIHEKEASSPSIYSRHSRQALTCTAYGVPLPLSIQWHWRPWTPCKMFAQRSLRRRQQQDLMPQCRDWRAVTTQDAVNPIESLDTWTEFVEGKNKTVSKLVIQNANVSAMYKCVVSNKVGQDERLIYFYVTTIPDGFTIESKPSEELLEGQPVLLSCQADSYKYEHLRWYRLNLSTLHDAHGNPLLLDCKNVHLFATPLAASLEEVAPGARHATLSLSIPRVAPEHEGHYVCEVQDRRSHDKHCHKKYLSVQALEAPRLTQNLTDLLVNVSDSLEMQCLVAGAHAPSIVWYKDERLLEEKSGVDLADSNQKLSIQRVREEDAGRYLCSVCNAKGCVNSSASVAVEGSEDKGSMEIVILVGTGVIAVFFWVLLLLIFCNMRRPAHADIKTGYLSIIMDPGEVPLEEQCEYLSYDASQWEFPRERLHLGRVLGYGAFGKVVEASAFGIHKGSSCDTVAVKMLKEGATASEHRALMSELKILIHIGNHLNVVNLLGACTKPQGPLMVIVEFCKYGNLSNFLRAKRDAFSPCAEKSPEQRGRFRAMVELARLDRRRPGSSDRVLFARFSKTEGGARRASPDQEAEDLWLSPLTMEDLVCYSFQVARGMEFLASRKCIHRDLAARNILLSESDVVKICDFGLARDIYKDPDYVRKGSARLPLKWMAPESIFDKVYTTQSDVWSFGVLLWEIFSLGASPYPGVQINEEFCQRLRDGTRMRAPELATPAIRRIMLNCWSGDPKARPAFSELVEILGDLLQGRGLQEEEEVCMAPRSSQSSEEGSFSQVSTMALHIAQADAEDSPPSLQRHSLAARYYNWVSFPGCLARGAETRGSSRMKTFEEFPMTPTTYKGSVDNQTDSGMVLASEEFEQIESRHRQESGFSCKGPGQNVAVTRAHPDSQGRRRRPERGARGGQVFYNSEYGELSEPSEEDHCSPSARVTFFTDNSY
Chain of Serine/threonine-protein kinase PLK1 (Homo sapiens) (P53350 whole entry): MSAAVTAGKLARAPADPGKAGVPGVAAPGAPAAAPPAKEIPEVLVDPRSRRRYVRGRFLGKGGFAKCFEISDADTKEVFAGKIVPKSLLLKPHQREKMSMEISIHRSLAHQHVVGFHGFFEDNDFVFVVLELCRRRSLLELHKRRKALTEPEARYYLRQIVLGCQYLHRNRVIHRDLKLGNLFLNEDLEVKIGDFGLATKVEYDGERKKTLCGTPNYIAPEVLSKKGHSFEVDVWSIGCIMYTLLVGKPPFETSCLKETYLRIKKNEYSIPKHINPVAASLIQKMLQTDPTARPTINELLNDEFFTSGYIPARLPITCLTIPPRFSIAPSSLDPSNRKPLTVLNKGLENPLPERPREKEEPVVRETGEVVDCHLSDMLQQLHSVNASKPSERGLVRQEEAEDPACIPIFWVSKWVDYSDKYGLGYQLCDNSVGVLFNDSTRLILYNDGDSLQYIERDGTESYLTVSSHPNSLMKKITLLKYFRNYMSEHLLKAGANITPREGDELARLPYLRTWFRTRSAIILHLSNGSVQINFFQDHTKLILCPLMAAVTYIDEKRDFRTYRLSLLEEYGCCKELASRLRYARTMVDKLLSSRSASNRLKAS
Chain of Serine/threonine-protein kinase Nek7 (Homo sapiens) (Q8TDX7 whole entry, looked up): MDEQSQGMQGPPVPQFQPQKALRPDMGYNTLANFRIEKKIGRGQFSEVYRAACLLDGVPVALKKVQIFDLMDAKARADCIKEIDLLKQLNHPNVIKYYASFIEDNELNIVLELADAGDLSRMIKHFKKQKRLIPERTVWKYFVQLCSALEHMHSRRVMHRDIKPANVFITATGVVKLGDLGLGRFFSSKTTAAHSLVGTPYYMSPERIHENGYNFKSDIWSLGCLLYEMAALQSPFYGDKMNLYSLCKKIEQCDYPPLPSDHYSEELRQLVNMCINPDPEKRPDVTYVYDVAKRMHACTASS
Chain of Serine/threonine-protein kinase Nek6 (Homo sapiens) (Q9HC98 whole entry): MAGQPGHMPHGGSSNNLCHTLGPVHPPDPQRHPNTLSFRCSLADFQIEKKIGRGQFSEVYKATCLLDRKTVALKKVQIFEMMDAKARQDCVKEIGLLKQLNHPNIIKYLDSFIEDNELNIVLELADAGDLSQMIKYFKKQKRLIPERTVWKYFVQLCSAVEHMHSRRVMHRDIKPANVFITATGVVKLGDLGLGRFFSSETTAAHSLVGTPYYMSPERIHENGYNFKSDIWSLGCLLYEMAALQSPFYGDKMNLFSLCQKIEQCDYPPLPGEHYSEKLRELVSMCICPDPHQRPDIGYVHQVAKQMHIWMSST

Row | SMILES | inhibition [1] | inhibition [2] | inhibition [3] | inhibition [4] | inhibition [5] | inhibition [6] | inhibition [7] | inhibition [8] | inhibition [9] | inhibition [10] | inhibition [11] | inhibition [12] | inhibition [13] | inhibition [14] | inhibition [15] | inhibition [16] | inhibition [17] | inhibition [18] | inhibition [19] | inhibition [20]
1 | COc1ccc(-c2nn3ncccc3c2-c2ccnc(Nc3ccc4c(c3)OCCO4)n2)cc1 | -0.27% | 0.11% | 2.9% | -0.55% | 3.9% | -0.41% | 0.26% | 2.18% | 1.38% | 6.4% | 8.39% | 2.68% | 2.45% | 4.08% | 0.07% | 8.62% | 56.4% | 19.6% | 66.8% | 5.65%
2 | CN(C)CCOc1ccc(-c2nc(-c3ccncc3)c(-c3ccc4c(c3)CC/C4=N\O)[nH]2)cc1 | 7.42% | 0.81% | 5.31% | 2.72% | 4.52% | 3.81% | 0.68% | 1.62% | 2.67% | 4.08% | 4.4% | 2.08% | 2.04% | 6.91% | 7.87% | 1.85% | 3.47% | -1.89% | 4.02% | 0.02%
